Here are results for nine compounds from PubChem BioAssay (NCATS).

The structures appear in SMILES notation. Values without a mark were called inactive. Inconclusive results are not listed. Activity calls are given as the source filed them. Unless noted, the call rests on the fitted dose curve; in most records, active means well fitted curve in the direction sought with a large enough effect; inconclusive means small, poorly fitted or top-dose-only effect, or another doubt; inactive means no such curve, though single readings can be large; an effect the other way counts as inactive or inconclusive.

Assay [1] can be described thus: AP1 Signaling Pathway (AID 357; active means well fitted curve in either direction with a large enough effect, not every such curve was filed as active;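 further: ME-180 reporter cells stimulated with EGF at its EC50 level; on the % scale 0 is the no-effect control and ±100 the full control effect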). The following applies: ME-180 AP-1-bla reporter, EGF-induced, beta-lactamase ratio, 5 h; at 7.69 µM (top of the series) unless noted. The gist of the method:
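Cells are seeded overnight, exposed to compound titrations and an EC50 level of EGF for 5 hours at 37 °C, then loaded with CCF4 dye for 2.5 hours. Beta-lactamase activity under the AP-1 element is read as a blue/green ratio.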

Assay [2] can be described thus: NFAT Signaling Pathway (AID 444; active means well fitted curve in either direction with a large enough effect, not every such curve was filed as active;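 further: carbachol stimulus at about its EC50 of 1 µM final; on the % scale 0 is the no-effect control and ±100 the full control effect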). Conditions: Jurkat NFAT-bla M1, carbachol, beta-lactamase ratio, 5 h; at 7.69 µM (top of the series) unless noted. The gist of the method: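 Read-out: CCF4 FRET ratio (460 nm/530 nm) after 1 h RT dye loading, used for %activity and AC50 from titration series. Cells: Jurkat NFAT-β-lactamase/M1 line, treated with compound plus 1 uM carbachol for 5 h, 37 °C.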

The target in assay [3] is Glucocorticoid receptor (Homo sapiens) (UniProt P04150). Kind of assay: GR-GFP Redistribution (AID 450;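 active means compounds whose dose series gives a full or clear partial fitted curve of increased nuclear translocation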; further: potency means the concentration at half of the fitted maximal effect). The following applies: U2OS GR-GFP nuclear translocation, laser cytometry, 2 h.
Glucocorticoid receptor (Homo sapiens), sequence (P04150 whole entry, looked up, the tested form may be a part): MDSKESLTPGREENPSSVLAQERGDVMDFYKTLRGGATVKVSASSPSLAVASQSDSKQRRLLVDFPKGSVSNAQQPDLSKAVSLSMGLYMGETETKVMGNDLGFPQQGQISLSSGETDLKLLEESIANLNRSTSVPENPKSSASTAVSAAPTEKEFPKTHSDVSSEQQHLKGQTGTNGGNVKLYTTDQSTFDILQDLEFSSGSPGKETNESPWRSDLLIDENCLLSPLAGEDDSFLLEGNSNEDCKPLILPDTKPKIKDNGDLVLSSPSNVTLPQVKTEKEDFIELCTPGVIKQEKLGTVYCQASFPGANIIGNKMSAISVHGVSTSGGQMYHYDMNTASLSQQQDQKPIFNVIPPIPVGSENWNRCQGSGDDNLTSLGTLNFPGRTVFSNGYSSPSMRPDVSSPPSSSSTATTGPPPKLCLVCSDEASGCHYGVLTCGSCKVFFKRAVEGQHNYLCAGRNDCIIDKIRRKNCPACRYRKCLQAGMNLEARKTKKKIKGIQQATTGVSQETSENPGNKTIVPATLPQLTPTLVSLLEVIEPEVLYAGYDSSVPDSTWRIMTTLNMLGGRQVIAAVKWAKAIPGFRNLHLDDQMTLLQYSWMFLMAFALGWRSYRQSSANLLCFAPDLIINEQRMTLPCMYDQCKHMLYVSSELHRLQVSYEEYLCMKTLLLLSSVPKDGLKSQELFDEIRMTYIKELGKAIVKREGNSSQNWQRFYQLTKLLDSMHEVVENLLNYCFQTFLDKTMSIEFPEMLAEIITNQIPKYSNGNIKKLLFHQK
The target is the same in assay [4]. Kind of assay: GR-EFC Redistribution (AID 451; calls by dose curve; further: potency means the concentration at half of the fitted maximal effect). Conditions: CHO-K1 GR-EFC translocation, beta-gal luminescence, 2 h. The gist of the method: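 Translocation of GR-ED fusion to nuclear EA restores b-gal, read by luminescence after 1 h room-temperature detection. Engineered CHO-K1 biosensor cells, 1,000/well, exposed 2 h at 37 C to titrations up to 46 uM final.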

For assay [5], the target named is Mitogen-activated protein kinase 10 (Mus musculus) (UniProt Q61831). Kind of assay: JNK3 AlphaScreen Assay (AID 530; active means well fitted curve in either direction with a large enough effect, not every such curve was filed as active;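 further: kinase came from lysate of stimulated human HepG2 cells; signal reports phosphorylation of biotinylated GST-cJun 1-79 at Ser73 with 10 µM ATP; on the % scale 0 is the no-effect control and ±100 the full control effect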). The method in brief:
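qHTS titrations with 15 min compound pre-incubation before adding ATP (10 uM final). Read-out: AlphaScreen of Ser73-phosphorylated biotin-GST-cJun using HepG2 lysate JNK3 activated by IL-1β and TNFα.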
On the technique in general: Bead proximity is the source of the signal in Alpha formats.

The target in assay [6] is 3',5'-cyclic-AMP phosphodiesterase 4B (Homo sapiens) (UniProt Q07343). The experiment in a line: qHTS Assay for Inhibitors of PDE-IV (AID 607; active means well fitted activation curve with a large enough effect in the main read-out, with a control signal flat, not every such curve was filed as active; further: % of control where 0% means no effect). The method in brief: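 Live HEK293 cells with a modified cyclic nucleotide-gated (CNG) channel report intracellular cAMP via membrane-potential dye fluorescence (ex 535/em 590 nm). Endogenous PDE-IV was targeted. Compounds were tested at up to 22.9 uM final; RO 20-1724 100 uM served as control.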
3',5'-cyclic-AMP phosphodiesterase 4B (Homo sapiens), sequence (Q07343 whole entry, looked up): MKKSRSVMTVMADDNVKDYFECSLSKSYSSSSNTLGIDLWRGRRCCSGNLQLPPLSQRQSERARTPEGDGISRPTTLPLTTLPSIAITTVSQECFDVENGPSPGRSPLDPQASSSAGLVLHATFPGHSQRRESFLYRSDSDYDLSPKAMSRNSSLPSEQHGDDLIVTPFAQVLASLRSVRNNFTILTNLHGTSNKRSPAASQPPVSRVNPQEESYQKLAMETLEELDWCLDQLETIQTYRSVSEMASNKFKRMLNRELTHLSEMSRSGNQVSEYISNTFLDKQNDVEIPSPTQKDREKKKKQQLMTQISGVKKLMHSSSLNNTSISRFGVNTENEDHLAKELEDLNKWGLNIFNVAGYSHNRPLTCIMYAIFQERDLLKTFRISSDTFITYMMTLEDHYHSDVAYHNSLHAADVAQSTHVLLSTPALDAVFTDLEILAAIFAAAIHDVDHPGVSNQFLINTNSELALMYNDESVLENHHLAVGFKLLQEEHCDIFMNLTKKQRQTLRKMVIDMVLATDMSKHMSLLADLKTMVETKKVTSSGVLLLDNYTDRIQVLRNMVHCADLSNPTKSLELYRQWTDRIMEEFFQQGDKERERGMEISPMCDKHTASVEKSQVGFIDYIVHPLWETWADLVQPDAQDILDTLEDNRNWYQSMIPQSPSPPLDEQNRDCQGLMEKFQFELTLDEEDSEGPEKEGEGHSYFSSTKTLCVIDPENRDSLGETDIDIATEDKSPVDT

Assay [7] has as its target Dual specificity protein kinase CLK4 (Homo sapiens) (UniProt Q9HAZ1). Kind of assay: qHTS Assay for Inhibitors of CDC-like Kinase 4 (Kinase-Glo Assay) (AID 1770). Further: nearly all actives have a fitted effect of over 65% in size. Further: potency means the concentration at half of the fitted maximal effect. The gist of the method:
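Inhibition was judged from remaining ATP, measured by Ultra-Glo luciferase bioluminescence after Clk4 (25 nM) had acted on RS peptide at 1 uM ATP for 4.5 hours, room temperature.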
For orientation: Quantitative high-throughput screening tests each substance at several concentrations.

Assay [8] has the same target. Kind of assay: qHTS Assay for Inhibitors of CDC-like Kinase 4 (ADP-Glo Assay) (AID 1771). Further: nearly all actives have a fitted effect of over 70% in size. Further: potency means the concentration at half of the fitted maximal effect. The gist of the method: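 ADP production was read by ADP-Glo luminescence after residual ATP depletion, following 1 h room-temperature reaction of 25 nM Clk4, 1 uM ATP and 100 uM RS peptide with MgCl2, EGTA, DTT and Triton X-100.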
The target in assay [9] is Ubiquitin carboxyl-terminal hydrolase 1 (Homo sapiens) (UniProt O94782). Kind of assay: Inhibitors of USP1/UAF1: Pilot qHTS (AID 504865).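 Further: rhodamine fluorescence freed from ubiquitin-rhodamine substrate followed over time; top concentration of the series differs between compounds; on the % scale 0 is the no-effect control and ±100 the full control effect; nearly all actives have a fitted effect of over 35% in size.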 The method in brief:
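Kinetic fluorescence assay: 1nM USP1/UAF1, 15 min compound preincubation, then 150nM Ub-Rho; 480/540 nm.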

Assay [10] concerns the target Lysosomal acid glucosylceramidase (Homo sapiens) (UniProt P04062). The experiment in a line: Glucocerebrosidase-p2 (AID 348; in the data active means potency below about 10 µM; further: potency means the concentration at half of the fitted maximal effect). Conditions: purified GBA, blue fluorogenic substrate, 40 min. The gist of the method:
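Normal human glucocerebrosidase (0.2 nM) with blue fluorogenic substrate (80 uM final) in citrate/phosphate pH 5.9 with 10mM sodium taurocholate, 0.01% tween-20; 40 min RT, NaOH/glycine stop; fluorescence Ex 365/Em 440; AC50 from a titration from 0.6 nM upwards.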

Assay [11] concerns the target Cytochrome P450 1A2 (Homo sapiens) (UniProt P05177). The experiment in a line: p450-cyp1a2 (AID 410; calls by dose curve; further: potency means the concentration at half of the fitted maximal effect). The gist of the method:
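Luminescent demethylation readout: Luciferin-ME (100uM, equal to Km) turned over by 20nM CYP1A2 for 60 min at room temperature after NADPH regeneration addition, following 10 min compound preincubation. Normalization used 57 uM furafylline as full inhibition.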

Assay [12] in a line: Stat Signaling Pathway (AID 446; active means well fitted curve in either direction with a large enough effect, not every such curve was filed as active;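 further: ME-180 cervical cancer cells given 40 pM IL-6 alongside compound; SIE-controlled beta-lactamase reporter measured as 460/530 nm FRET emission ratio; on the % scale 0 is the no-effect control and ±100 the full control effect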). The method in brief:
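Overnight-plated ME-180 cells bearing a STAT Inducible Element beta-lactamase reporter; 5 h co-exposure to compound and 40 pM IL-6; values normalized to 300 pM IL-6 and 125 nM JAK inhibitor controls.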

The target of assay [13] is Cytochrome P450 3A4 (Homo sapiens) (UniProt P08684). Kind of assay: qHTS Assay for Activators of Cytochrome P450 3A4 (AID 885). Further: nearly all actives have a fitted effect of over 65% in size. The method in brief: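 Using 20nM recombinant human CYP3A4 in potassium phosphate (200mM), substrate Luciferin-PPXE at 25uM, luminescent luciferin detection followed a 60-min RT NADPH reaction; data scaled to 57 uM ketoconazole.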
Cytochrome P450 3A4 (Homo sapiens), sequence (P08684 whole entry, looked up): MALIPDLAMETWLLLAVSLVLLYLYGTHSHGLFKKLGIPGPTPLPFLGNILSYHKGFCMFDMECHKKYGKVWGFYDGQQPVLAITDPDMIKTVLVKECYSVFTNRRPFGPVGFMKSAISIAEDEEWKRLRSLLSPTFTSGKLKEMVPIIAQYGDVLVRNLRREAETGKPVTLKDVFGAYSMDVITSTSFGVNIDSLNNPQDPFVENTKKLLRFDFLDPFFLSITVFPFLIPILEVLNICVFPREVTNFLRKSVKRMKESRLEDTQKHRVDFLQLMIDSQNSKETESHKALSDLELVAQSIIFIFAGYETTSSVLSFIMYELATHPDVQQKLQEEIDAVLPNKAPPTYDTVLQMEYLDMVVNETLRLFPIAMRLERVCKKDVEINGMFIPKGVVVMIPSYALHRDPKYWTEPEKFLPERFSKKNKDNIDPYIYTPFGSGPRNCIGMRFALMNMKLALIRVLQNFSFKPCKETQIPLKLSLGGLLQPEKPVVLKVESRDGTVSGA
Assay [14] can be described thus: qHTS Assay for Identification of Small Molecule Agonists for Hypoxia Response Element Signaling Pathway (AID 914; active means well fitted activation curve with a large enough effect in the signal ratio, with a control signal flat, not every such curve was filed as active; the % refers to the signal ratio; further: potency means the concentration at half of the fitted maximal effect; on activation: % of control where 0% means no effect). Conditions: ME-180 (cervical carcinoma) HRE-bla reporter, beta-lactamase ratio, CoCl2, 17 h; activation: stronger effect = higher value. The gist of the method: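 HRE-bla ME-180 cells, overnight plating in Opti-MEM with 0.5% dialyzed FBS; cpd titration + EC50 CoCl2, 17 h, 37 degrees Celsius; CCF4 2.5 h RT; 460/530 nm ratio; AC50.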

Assay [15] addresses Dual specificity protein kinase CLK4 (Homo sapiens) (UniProt Q9HAZ1). The experiment in a line: qHTS Assay for Inhibitors of CDC-like Kinase 4 (ADP-FP Assay) (AID 1795).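 Further: recombinant human CLK4 phosphorylating RS repeat peptide at 1 µM ATP; on the % scale 0 is the no-effect control and ±100 the full control effect; nearly all actives have a fitted effect of over 60% in size.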 The method in brief: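 Inhibition of ADP formation by 6.25 nM Clk4 is measured using 1 uM ATP and 100 uM RS repeat peptide over one hour. Produced ADP displaces a fluorescent tracer from antibody, lowering polarization.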

Assay [16] addresses Cytochrome P450 2C19 (Homo sapiens) (UniProt P33261). Kind of assay: qHTS Assay for Inhibitors and Substrates of Cytochrome P450 2C19 (AID 899). Further: potency means the concentration at half of the fitted maximal effect; nearly all actives have a fitted effect of over 60% in size. The method in brief: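 Reactions contain 5nM enzyme, 10uM Luciferin-H EGE (KM) and 50mM KPO4; compound preincubates 10 min at 37C, NADPH regeneration starts turnover for 60 min. Luminescence after detection reagent gives activity.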

Ubiquitin carboxyl-terminal hydrolase 1 (Homo sapiens), sequence (O94782 whole entry, looked up): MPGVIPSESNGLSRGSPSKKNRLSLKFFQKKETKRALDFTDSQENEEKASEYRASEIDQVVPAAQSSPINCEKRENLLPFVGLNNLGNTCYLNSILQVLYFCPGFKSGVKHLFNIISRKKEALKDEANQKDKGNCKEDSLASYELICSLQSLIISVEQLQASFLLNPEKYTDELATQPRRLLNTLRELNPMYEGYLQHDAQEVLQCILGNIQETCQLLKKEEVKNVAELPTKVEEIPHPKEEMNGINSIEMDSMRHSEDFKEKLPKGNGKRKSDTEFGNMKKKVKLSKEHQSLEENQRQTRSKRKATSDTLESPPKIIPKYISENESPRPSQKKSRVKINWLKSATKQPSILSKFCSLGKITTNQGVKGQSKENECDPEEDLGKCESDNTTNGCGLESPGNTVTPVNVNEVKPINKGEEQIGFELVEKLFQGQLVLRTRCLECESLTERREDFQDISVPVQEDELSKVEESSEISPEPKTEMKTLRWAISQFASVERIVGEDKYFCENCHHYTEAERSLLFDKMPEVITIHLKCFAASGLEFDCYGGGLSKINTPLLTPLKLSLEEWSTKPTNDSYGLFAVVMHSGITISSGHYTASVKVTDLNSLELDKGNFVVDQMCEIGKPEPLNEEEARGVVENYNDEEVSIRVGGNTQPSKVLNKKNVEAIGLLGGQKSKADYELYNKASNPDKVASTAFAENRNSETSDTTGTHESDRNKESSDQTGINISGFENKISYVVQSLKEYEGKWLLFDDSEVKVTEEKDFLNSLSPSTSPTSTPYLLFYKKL
Cytochrome P450 1A2 (Homo sapiens), sequence (P05177 whole entry, looked up): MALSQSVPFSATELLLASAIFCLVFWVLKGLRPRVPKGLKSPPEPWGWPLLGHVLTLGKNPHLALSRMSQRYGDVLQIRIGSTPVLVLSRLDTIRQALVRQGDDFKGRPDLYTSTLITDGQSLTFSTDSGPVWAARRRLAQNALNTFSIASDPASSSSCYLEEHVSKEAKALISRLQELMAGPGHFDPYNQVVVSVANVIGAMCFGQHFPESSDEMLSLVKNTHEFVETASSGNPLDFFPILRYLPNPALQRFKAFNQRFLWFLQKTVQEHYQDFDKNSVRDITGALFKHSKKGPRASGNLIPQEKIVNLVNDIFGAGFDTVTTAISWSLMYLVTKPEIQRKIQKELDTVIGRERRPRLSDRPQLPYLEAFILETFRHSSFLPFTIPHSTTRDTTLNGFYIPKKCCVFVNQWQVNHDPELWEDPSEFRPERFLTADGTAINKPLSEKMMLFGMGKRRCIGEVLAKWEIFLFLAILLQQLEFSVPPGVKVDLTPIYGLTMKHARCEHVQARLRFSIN
Lysosomal acid glucosylceramidase (Homo sapiens), sequence (P04062 whole entry, looked up): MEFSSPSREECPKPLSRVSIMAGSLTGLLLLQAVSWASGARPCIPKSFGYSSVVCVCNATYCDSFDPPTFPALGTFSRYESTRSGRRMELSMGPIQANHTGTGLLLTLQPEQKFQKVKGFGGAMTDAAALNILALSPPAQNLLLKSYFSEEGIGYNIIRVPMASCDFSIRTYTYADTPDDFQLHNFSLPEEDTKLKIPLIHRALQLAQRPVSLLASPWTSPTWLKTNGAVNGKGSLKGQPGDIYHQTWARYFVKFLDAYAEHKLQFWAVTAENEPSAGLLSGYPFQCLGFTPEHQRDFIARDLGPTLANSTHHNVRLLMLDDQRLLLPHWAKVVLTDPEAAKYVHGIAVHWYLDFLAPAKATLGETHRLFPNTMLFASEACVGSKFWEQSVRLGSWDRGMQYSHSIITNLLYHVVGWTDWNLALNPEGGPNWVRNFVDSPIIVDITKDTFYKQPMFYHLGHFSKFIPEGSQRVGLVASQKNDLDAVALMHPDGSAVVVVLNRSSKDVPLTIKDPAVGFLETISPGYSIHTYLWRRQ
Dual specificity protein kinase CLK4 (Homo sapiens), sequence (Q9HAZ1 whole entry, looked up): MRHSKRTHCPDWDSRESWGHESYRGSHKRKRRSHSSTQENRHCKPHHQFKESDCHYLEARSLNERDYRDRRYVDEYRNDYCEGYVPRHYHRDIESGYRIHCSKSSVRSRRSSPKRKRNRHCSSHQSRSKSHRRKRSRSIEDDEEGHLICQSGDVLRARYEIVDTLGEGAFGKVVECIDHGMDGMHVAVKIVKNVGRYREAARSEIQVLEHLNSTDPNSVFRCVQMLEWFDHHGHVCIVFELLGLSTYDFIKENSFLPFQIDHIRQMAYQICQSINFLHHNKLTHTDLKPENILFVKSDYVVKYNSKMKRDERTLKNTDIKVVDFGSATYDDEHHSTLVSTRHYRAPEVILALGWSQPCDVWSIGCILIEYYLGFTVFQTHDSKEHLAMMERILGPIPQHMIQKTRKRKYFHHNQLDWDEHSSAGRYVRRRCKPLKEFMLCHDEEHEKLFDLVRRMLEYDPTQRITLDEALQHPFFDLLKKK
Cytochrome P450 2C19 (Homo sapiens), sequence (P33261 whole entry, looked up): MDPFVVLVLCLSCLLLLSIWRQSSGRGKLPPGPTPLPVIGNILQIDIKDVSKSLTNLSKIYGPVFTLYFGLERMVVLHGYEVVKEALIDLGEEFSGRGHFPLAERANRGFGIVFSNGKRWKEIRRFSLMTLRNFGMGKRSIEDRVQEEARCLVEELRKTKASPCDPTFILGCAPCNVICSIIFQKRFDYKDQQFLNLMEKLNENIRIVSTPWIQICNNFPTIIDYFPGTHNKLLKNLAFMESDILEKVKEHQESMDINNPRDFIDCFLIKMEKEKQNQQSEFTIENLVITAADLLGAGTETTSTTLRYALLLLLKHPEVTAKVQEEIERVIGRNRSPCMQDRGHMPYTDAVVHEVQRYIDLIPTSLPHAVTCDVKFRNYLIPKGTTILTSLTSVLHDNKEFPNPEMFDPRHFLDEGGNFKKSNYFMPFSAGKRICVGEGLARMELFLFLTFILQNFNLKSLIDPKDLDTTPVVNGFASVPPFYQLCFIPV

For `O=c1c(CCc2ccccc2)nc2cnc(N3CCNCC3)nc2n1Cc1cccs1`, the activity change, negative = inhibition in assay [1] was 7.64%; in assay [2], 3.16%. Besides, the Potency in assay [3] was > 9.22 µM; in [4], > 46 µM. The Potency result in assay [5], in assay [6], in assay [7], in [8] and in assay [9] was “inactive” each time.

On to `COc1ncc2nc(-c3cccs3)c(=O)n(CCC#N)c2n1`, for which the Potency in assay [10] is > 11.4 µM; in assay [11], 6.31 µM (active); in assay [3], > 9.22 µM; in [4] it was > 46 µM. Besides, the activity change, negative = inhibition in [1] was 10.4%; in [2], 8.94%. Further, the result in [12] and in [13] was inactive. Besides, the Potency entry in [5], in assay [6], in assay [7], in assay [15] and in assay [9] was “inactive” each time. Besides, the activation in assay [14] was 25.6%.

Take `COc1ccccc1-c1nc(Nc2ccncc2)c2ccccc2n1`: the activity change, negative = inhibition in assay [1] is -6.27%. Further, the Potency is 0.316 µM (active) in assay [11]; > 46 µM in [3]; > 46 µM in assay [4]; 14.1 µM (active) in assay [7]; 12.6 µM (active) in assay [8]. Also, the Potency result in assay [5] and in assay [9] was “inactive” throughout. Besides, the outcome in assay [13] was inactive.

As to `CCNc1ncc2nc(-c3ccc(OC)cc3)c(=O)n(C)c2n1`, the Potency in assay [10] is > 11.4 µM; in assay [4], > 46 µM; in [14], 3.98 µM (active). Also, the activity change, negative = inhibition in assay [1] was 22.4%. Also, the Potency result in assay [5], in assay [7], in assay [15] and in assay [9] was “inactive” each time.

With `Cn1c(=O)c(-c2ccc(Cl)cc2)nc2cncnc21`, the Potency in [10] was > 11.4 µM; in [11], 0.0251 µM (active); in assay [3], > 9.22 µM; in assay [4] it was > 46 µM. The results for the activity change, negative = inhibition in assay [1] and in assay [2] were -6.64% and -0.619%, respectively. In assay [12], the compound was classed as inactive. Besides, the Potency result in assay [5], in assay [6], in [7], in assay [8] and in assay [9] was “inactive” throughout.

On to `COc1cccc(-c2nc(NCCN3CCOCC3)c3ccccc3n2)c1`, for which the activity change, negative = inhibition was 6.11% in assay [1] and -2.08% in [2]. Besides, the compound was classed as inactive in assay [12] and in assay [13]. Further, the Potency is > 46 µM in [3], > 46 µM in assay [4], 15.8 µM (active) in [7] and 15.8 µM (active) in assay [8]. The Potency result in [5], in assay [6] and in assay [9] was “inactive” in each case.

In the case of `c1ccc2c(NCCN3CCOCC3)nc(-c3ccoc3)nc2c1`, the figures for the Potency in assay [10], in [3] and in [4] were > 11.4 µM, > 46 µM and > 46 µM, respectively. Besides, the activity change, negative = inhibition in assay [1] is 1.61%; in [2] it was -7.47%. The compound was classed as inactive in assay [12] and in assay [13]. Also, the Potency entry in assay [5], in [7], in assay [15] and in [9] was “inactive” each time. For the same compound, in assay [14], the activation was -2.73%.

With `COc1ccc(Oc2ncc3nc(-c4ccc(F)cc4)c(=O)n(CCC#N)c3n2)cc1`, the results for the Potency in assay [10], in assay [3] and in assay [4] were > 11.4 µM, > 9.22 µM and > 46 µM, respectively. In addition, the activity change, negative = inhibition in [1] was -16.1%; in assay [2], 1.8%. Further, the result in [12] was inactive. Further, the Potency entry in assay [5], in assay [6], in [7], in [15] and in assay [9] was “inactive” in each case.

In the case of `CS(=O)(=O)Nc1cccc(-c2nc(Nc3ccncc3)c3ccccc3n2)c1`, the Potency in [10] is 7.2 µM (active); in assay [11], 0.631 µM (active); in assay [3], > 46 µM; in assay [4] it was > 46 µM; in assay [16], 5.01 µM (active); in [7] it was 12.6 µM (active). Besides, in [8], the Potency is 10 µM (active). Besides, the activity change, negative = inhibition in assay [1] is -17.9%. The Potency result in assay [5] and in assay [9] was “inactive” throughout. The call in assay [13] was inactive.
